Assay results published in PubChem BioAssay AID588856 (National Center for Advancing Translational Sciences (NCATS), 2011).
In all, about 410,000 compounds went through this assay and about 3,100 (0.76%) were called active. A call without a number means that no potency is given here. Calls come from the whole dose curve; as a rule, active = well fitted cell-killing curve with a large enough effect; inactive = no such curve, though single readings can be large or run the other way. This excerpt belongs to a sample that is enriched for actives.

Assay: qHTS for Inhibitors of TGF-b: Cytotox Counterscreen
Details: HepG2 CAGA-GFP viability, ATP luminescence, 18 h; series mostly up to 46.1 µM
Source text: TGF-b is a main component in the TGF-b signaling pathway which plays diverse roles in cellular and development pathways. TGF-b is mediated by transcription factors called "Smads". Although the Smad-dependent pathway is the primary canonical TGF-b signaling mode, TGF-b1 can also activate alternative signaling pathways, including those involving MAPK (ERK, JNK and p38). This interaction may mediate or enhance Smad-dependent responses, or can exert Smad-independent effects. The complexity of this signaling cascade allows the TGF-b superfamily to perform unique, overlapping or redundant functions. We believe that targeting the TGF-beta pathway at the Smad-transcription factor level may eliminate the consequences of disrupting the entire pathway and offer specificity without affecting other signaling pathways. Smad3 is the primary transducer of TGF-b's signals and Smad3 regulates many functions attributed to TGF-b signaling. We hypothesize that Smad3 inhibitors will selectively eliminate Smad3-specific TGF-beta signals without undesired off-target effects. We aim to identify Smad3-small molecule antagonists using a quantitative high throughput screening (qHTS) approach.
A high-throughput assay was developed to screen the NIH Molecular Libraries Small Molecule Repository (MLSMR). This is a cell based assay, where TGF-b is tagged with GFP. This is a counterscreen that evaluates the cytotoxicity of the compounds that were screened in the primary cell-based screen (AID 588855).
MH087449NIH Chemical Genomics Center [NCGC]
NIH Molecular Libraries Probe Centers Network [MLPCN]
Assay Submitter (PI): Sushil Rane, National Institute of […]
Suspensions of trypsinized HEPG2 CAGA-GFP cells were dispensed into white, tissue culture-treated, solid 1536-well plates at 5uL/well (1000 cells/well final concentration) in DMEM medium supplemented with 1% FBS. Plates were incubated at 37 degrees C for 2 hours, after which 23 nL of compounds or DMSO were delivered to each well using a pin tool. One uL of recombinant TGF-beta in DMEM (1% FBS) was then dispensed (500 pg/mL final concentration), and plates were incubated at 37 degrees C for 18 hours. Two uL of CellTiter Glo (Promega), a luminescence-based viability reagent, was dispensed, followed by a 10 minute room temperature incubation. The plates were then measured on a PerkinElmer ViewLux plate reader for luminescence (clear filter) using a 5 second exposure. The %Activity was determined from the corrected luminescence values. Wells containing media only (no cells) were used to normalize %Activity of identified toxic compounds; media-only wells corresponded to 100%Activity (complete cell-killing), while DMSO-dosed cell controls were used to normalize 0%Activity (no toxicity).
Concentration-response curves were fitted to the signals arising from the resulting luminescence. The concentration-effect curves were then classified based on curve quality (r2), response magnitude and degree of measured activity, and compounds were subsequently categorized based on their curve class.
Potency is the fitted concentration of half-maximal effect.

Row | Compound | Potency
1 | COc1ccccc1CNC(=O)Cn1c(=O)oc2cc(Cl)ccc21 | inactive
2 | CCOP(=O)(OCC)C(Cc1ccccc1)N=C(c1ccccc1)c1ccccc1 (centres undefined) | inactive
3 | Brc1cc(Br)c(Oc2cc(Br)c(Br)cc2Br)cc1Br | inactive
4 | COc1ccc2c(c1O)-c1cccc3c1[C@@H](C2)N(C)CC3 | inactive
5 | CC(C)OP(=O)(OC(C)C)C(Nc1ccccc1)c1cccc([N+](=O)[O-])c1 (centres undefined) | inactive
6 | O=C1CC(=O)N(Cc2ccccc2)C(=O)N1CCCCCCN1C(=O)CC(=O)N(Cc2ccccc2)C1=O | inactive
7 | COc1ccccc1CNC(=O)C(Cc1ccccc1)NS(=O)(=O)c1ccc2c(c1)oc(=O)n2C (centres undefined) | inactive
8 | O=C1NC(=O)N(Cc2ccco2)C(=O)/C1=C\c1ccc(-c2ccc(F)cc2)o1 | 12.6 µM (active)
9 | CCN(CC)C(=O)Oc1ccc(OC(=O)N(CC)CC)cc1 | inactive
10 | Cc1ccc2c(c1)C1C[N+](C)(CC(=O)c3ccccc3)CCC1N2C(=O)c1ccccc1Cl (centres undefined) | inactive
11 | O=c1[nH]c(=S)[nH]c(O)c1/C=C1\C=Nc2ccccc21 | inactive
12 | COc1cc(Cn2c(N)c(C(=O)NCc3ccco3)c3nc4ccccc4nc32)cc(OC)c1OC | 17.8 µM (active)
13 | CCCCOP(=O)(c1ccc(N(C)C)cc1)C(O)c1cc(OC)ccc1OC (centres undefined) | inactive
14 | CC(C)(C)c1ccc(CN2C(=O)CN=C(c3ccccc3)c3ccccc32)cc1 | 12.6 µM (active)
15 | N#Cc1c(Cl)c(Cl)c(Cl)c(C#N)c1Cl | 0.316 µM (active)
16 | COC(=O)C1=C(c2ccccc2)C[C@@H]2CC[C@H]1N2C(=O)NCc1ccco1 | inactive
17 | Cn1c(=O)oc2cc(S(=O)(=O)N3CCC(C(=O)Nc4ccc(OC(F)(F)F)cc4)CC3)ccc21 | inactive
18 | CO[C@H]1[C@@H](O)[C@@H](C)O[C@H](O[C@H]2[C@H](Oc3cccc4c(O)c5c(=O)oc6ccc(C)c7c(=O)oc(c34)c5c67)O[C@H](C)[C@H](O)[C@@H]2O)[C@@H]1O | inactive
19 | COc1ccc(CCNC(=O)CCn2c(=O)oc3ccccc32)cc1OC | inactive
20 | Cc1ncoc1C(=O)NCC1=C(c2cccc3ccccc23)C[C@@H]2CC[C@H]1N2Cc1ccco1 | inactive
21 | COc1cc([C@@H]2c3cc4c(cc3[C@H](OC(C)=O)[C@H]3COC(=O)[C@H]23)OCO4)cc(OC)c1OC | inactive
22 | CC(C)COC(=O)n1c(=O)oc2ccc(S(=O)(=O)N3CCCCC3)cc21 | inactive
23 | COc1c(O)ccc2c1-c1c3c(cc4c1C(C2)N(C)CC4)OCO3 (centres undefined) | inactive
24 | ClCCN(CCCl)c1ccc(C=Nc2ccc(/C=C/c3ccnc4ccccc34)cc2)cc1 | inactive
25 | Cc1ccc(C(O)P(=O)(OC(C)C)c2ccc(N(C)C)cc2)cc1 (centres undefined) | inactive
26 | CCOC(=O)c1ccc(NC(=O)CCn2c(=O)oc3ccccc32)cc1 | inactive
27 | COc1ccc2cc1Oc1ccc(cc1)C[C@H]1c3cc(c(OC)cc3CCN1C)Oc1c(O)c(OC)cc3c1[C@H](C2)N(C)CC3 | 7.94 µM (active)
28 | CCOC(=O)C(NS(=O)(=O)c1ccc(C)cc1)(C(F)(F)F)P(=O)(OCC(C)C)OCC(C)C (centres undefined) | inactive
29 | CN(C)CC1Oc2ccccc2OC1(O)c1ccccc1 (centres undefined) | 3.98 µM (active)
